# This excerpt belongs to a sample that is enriched for hits.
# Pf Dd2 inh: Plasmodium falciparum Dd2 growth inhibition; Potency, µM (highest dose often 28.9 µM), without a hit: top-dose activity, negative = inhibition, actives largely listed as inhibitors; actives 4.3% (n = 120,000); P. falciparum Dd2 growth, SYBR Green, 72 h; active means well fitted inhibition curve with a large enough effect;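 further: plate controls were DMSO vehicle for no effect and reference drug for full effect; nearly all actives have a fitted effect of over 65% in size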
#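 Infected erythrocytes (Dd2, 0.3% parasitemia, 2.5% hematocrit final) are added to compound in RPMI-1640/Albumax II medium, grown 72 h at 37C in low oxygen, then lysed with saponin/Triton-X containing SYBR Green and read by fluorescence.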
# An asterisk follows results filed as active; i = inactive; [ ] = remark or other dose. Potency means the concentration at half of the fitted maximal effect.
SMILES,Pf Dd2 inh
C#CCOc1ccc(C(=O)N[C@@H]2CN(C3CCN(C)CC3)CCC[C@H]2O)cc1,-11%[44.1 µM]
O=C(CCC[C@@H]1[C@H]2CCCN3CCC[C@@H](CN1C(=O)C1(c4ccccc4)CC1)[C@@H]23)NCC1CC1,13µM*
O=C(CCC[C@@H]1[C@H]2CCCN3CCC[C@@H](CN1C(=O)c1ccccc1)[C@@H]23)NCCN1CCCCC1,-13%
COc1ccc(-c2cc(N3CCC(NC(=O)Cc4ccccc4Cl)CC3)n[nH]2)cc1,-9%
O=C(NC1C[C@H]2CC[C@@H](C1)N2S(=O)(=O)c1ccc(Cl)s1)c1ccncc1 (some centres undefined),1%
Cc1ccc(NC(=O)Cn2c(=O)c(-c3noc(C)n3)c3n(c2=O)CCCCC3)c(C)c1,i
COc1ccc(-c2cc([C@H]3CN4CC[C@H]3C[C@@H]4CNC(=O)c3ccc(C)cc3)n(C)n2)cc1OC,-9%
CCC[C@H]1CN(S(=O)(=O)c2ccc(CC)s2)C[C@@H]1N,-21%
Cc1cc(C)n(-c2nc3ccccc3nc2Nc2cc(Cl)ccc2C)n1,31%
Cc1cc(C)cc(NC(=O)CSc2nc(-c3cccc(Cl)c3)nc3c2Cc2c(CO)cnc(C)c2O3)c1,-26%
CCOCc1nc(C2CCCN(C(=O)COC)C2)no1 (centres undefined),56%
CN1C(=O)C2(c3ccccc31)N(c1ccc(Br)cc1)C(=O)CS2(=O)=O (centres undefined),-18%
CN(C)CCCn1ccnc1C1CCCN(C(=O)N(C)c2ccccc2)C1 (centres undefined),-5%
Cc1cccc(C)c1NC(=O)Nc1csc2c1CCCC2,-16%
OC1(CN2CCC(CCn3cccn3)CC2)CCNC1 (centres undefined),0%
CN1CCCCCC(O)c2cc(C(=O)N3CCN(C4CCCCC4)CC3)ccc21 (centres undefined),i
Cc1ccc(S(=O)(=O)N2CCN(C3CCN(CCC(C)C)C3=O)CC2)cc1Cl (centres undefined),4µM*
Cc1nc(-c2cccs2)cc([C@H]2CN3CC[C@H]2C[C@@H]3COC(=O)Nc2ccc(C(C)C)cc2)n1,7.1µM*
CC(C)c1nc(CCN(C)C(=O)c2cn(CCC3CCCCN3)nn2)no1 (centres undefined),-2%
CC(C)NC(=O)NC1CC2(CCN(C(=O)Cc3cnc[nH]3)CC2)c2ccccc21 (centres undefined),57%
Cc1cc(CN2CCC3(C2)NC(=O)c2ccccc2O3)no1 (centres undefined),-18%[44.1 µM]
COc1ccc(CC(=O)N2CCC(c3n[nH]c(=O)n3Cc3ccc(OC)cc3)CC2)cc1,13µM*
O=C(CCc1conc1-c1ccc(F)cc1)NCC1CCCO1 (centres undefined),i
CN1C(=O)C2(CCN(Cc3cccc4ccccc34)C2)c2ccccc21 (centres undefined),13µM*
Cc1cc(C)n(CC(=O)N2CCC(c3nc(CCOc4ccc(F)cc4)no3)C2)n1 (centres undefined),-15%
SMILES,Pf Dd2 inh
COc1cc2c(cc1CCc1ccccc1)N([S+](=O)([O-])c1ccc3c(c1)CCO3)CC21CCN(C(C)=O)CC1,10µM*
Cc1ccc(C(=O)Nc2ccc(F)cc2)cc1S(=O)(=O)N1CCCCCC1,-37%
CC(=O)N1CCCC(c2nc(-c3cccnc3)no2)CCNC(=O)CC1 (centres undefined),19%
COc1cc(OC)cc(-c2cc3nc(C)c(CCC(=O)Nc4ccc(C(C)=O)cc4)c(C)n3n2)c1,i
COc1cccc(CN2CCC3(C2)NC(=O)c2ccccc2O3)c1 (centres undefined),13µM*
COc1ccc(NC(=O)CSc2nc(-c3ccccc3)nc3cc(=O)[nH]n23)cc1,i
CCN1CCN(C(=O)C2CCCN(Cc3cccnc3)CCC(=O)NCC2)CC1 (centres undefined),9%
CC(C)c1ccc(NC(=O)c2cc(S(=O)(=O)NC3CCCCC3)ccc2F)cc1,7.9µM*
O=C1CCCCC(CNC(=O)c2ccccc2)N1 (centres undefined),43%
NC(=O)CCNC(=O)C1=C[C@@H](NC(=O)Nc2cccc(F)c2)[C@@H](O)[C@H](O)C1,-23%[44.1 µM]
Oc1ccccc1CN1CCOC[C@H]1c1ncc(-c2ccccc2)[nH]1,-25%[44.1 µM]
O=C(C1CC1)N1CCc2cc(Br)cc(S(=O)(=O)Nc3ccc(F)c(F)c3)c21,0%
COC(=O)C(C)Sc1ncnc2c1c(-c1ccccc1)cn2-c1ccc(F)cc1 (centres undefined),5.6µM*
CN(c1ccccc1)c1cc(=O)c2ccnc(N3CCOCC3)c2o1,-11%[44.1 µM]
COc1ccc(CNC(=O)CCc2c(C)nc3cc(-c4ccc(OC)cc4OC)nn3c2C)cc1,11µM*
OCCc1cc(CC2(NC3CCOCC3)COC2)no1,-1%[44.1 µM]
O=C(CN1CC2CC(C1)[C@H]1CCCC(=O)N1C2)N1CCN(c2ccccc2F)CC1 (some centres undefined),-25%
CCOC(=O)C1=C(C)N=C2SC=C(CC(=O)N(C)CC)N2C1c1cccc([N+](=O)[O-])c1 (centres undefined),-13%
COC1CN(c2cccc(F)c2)C12CCN(C(=O)c1cccnc1)CC2 (centres undefined),-24%
COc1cccc(-c2cnc3n[nH]c(-c4ccc5c(c4)OCO5)c3n2)c1,i
O=C(NC1CC1)C1CCc2nnc(-c3cccc(C(F)(F)F)c3)n21 (centres undefined),16%
CC(C)N1CCCC2(CCN(S(=O)(=O)c3ccc(F)cc3F)C2)C1=O (centres undefined),-10%
Cc1ccc(S(=O)(=O)N[C@H]2CO[C@H]3[C@@H]2OC[C@@H]3Nc2nccc(C(C)(C)C)n2)cc1,i

# Screens as filed in PubChem.
